What all share (assay): DAPPL (digital affinity profiling via proximity ligation, sequencing); 10 mM Tris-HCl pH 7.5, 50 mM NaCl, 1 mM DTT, 4% glycerol, room temperature, 30 min; GST-TFs on glutathione beads, 16-mer random dsDNA library, 0.1% formaldehyde crosslink after washing; high values mean tight binding
Common to all, as to settings: protein: recombinant; tags: N-terminal GST; dsDNA, one strand shown

In one test the target is T1, ERF (Homo sapiens, UniProt P50548 1-548).
T1 sequence: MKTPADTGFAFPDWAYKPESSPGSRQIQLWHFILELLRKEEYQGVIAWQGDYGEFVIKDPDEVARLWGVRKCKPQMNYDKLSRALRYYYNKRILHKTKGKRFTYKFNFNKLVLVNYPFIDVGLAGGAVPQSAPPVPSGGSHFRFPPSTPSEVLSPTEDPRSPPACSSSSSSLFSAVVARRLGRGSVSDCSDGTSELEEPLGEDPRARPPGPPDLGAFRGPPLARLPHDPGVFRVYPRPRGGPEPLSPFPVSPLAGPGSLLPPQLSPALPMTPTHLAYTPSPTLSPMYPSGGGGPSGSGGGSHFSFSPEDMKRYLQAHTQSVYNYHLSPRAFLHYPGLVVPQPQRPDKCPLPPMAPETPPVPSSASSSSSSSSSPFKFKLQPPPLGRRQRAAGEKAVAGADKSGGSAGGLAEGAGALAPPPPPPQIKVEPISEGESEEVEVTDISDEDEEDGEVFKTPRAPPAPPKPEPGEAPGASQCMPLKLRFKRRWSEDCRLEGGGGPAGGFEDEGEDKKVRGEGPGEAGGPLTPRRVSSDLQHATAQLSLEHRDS
A digest of the protocol:
(§1)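 Pools were built from human transcription factors expressed in yeast as GST fusions, captured on glutathione beads and DNA-barcoded, along with a tag-only sample. Incubation with 200 nmole of a 16-mer random double-stranded DNA library lasted 30 min at room temperature in Tris/NaCl/DTT/glycerol buffer, and was followed by washing, 0.1% formaldehyde crosslinking, proximity ligation, PCR amplification and Illumina NextSeq500 sequencing. Binding signal is the quotient of each hexamer's read frequency for a factor and its frequency for the tag-only sample.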

In the next test the target is T2, ETV3L (Homo sapiens, UniProt Q6ZN32 1-361).
T2 sequence: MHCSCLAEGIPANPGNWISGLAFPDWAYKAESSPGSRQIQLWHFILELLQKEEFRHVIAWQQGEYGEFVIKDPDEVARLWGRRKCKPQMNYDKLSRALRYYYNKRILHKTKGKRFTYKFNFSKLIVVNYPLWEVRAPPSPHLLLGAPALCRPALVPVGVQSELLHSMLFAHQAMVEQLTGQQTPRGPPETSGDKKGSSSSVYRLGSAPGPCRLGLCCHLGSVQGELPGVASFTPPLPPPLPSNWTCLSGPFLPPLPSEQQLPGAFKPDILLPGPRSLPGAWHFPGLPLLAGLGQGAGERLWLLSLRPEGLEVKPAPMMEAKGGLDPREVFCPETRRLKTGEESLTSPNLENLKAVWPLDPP
A digest of the protocol: as §1

In a further test the target is T3, ETS2 (Homo sapiens, UniProt P15036 1-469).
T3 sequence: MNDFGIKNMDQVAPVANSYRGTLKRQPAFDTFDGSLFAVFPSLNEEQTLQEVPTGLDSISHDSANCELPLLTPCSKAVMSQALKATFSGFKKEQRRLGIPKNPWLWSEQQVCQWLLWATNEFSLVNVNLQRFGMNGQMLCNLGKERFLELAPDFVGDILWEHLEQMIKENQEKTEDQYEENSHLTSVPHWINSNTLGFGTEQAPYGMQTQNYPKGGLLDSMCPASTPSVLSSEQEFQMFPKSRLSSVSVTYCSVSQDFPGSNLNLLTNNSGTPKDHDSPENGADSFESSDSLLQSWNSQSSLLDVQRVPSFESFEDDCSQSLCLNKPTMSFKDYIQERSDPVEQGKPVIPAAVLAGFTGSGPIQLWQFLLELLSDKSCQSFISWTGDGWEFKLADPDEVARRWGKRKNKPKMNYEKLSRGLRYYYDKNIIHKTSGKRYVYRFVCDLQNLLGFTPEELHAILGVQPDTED
A digest of the protocol: as §1

Another test addresses T4, SPDEF (Homo sapiens, UniProt O95238 1-335).
T4 sequence: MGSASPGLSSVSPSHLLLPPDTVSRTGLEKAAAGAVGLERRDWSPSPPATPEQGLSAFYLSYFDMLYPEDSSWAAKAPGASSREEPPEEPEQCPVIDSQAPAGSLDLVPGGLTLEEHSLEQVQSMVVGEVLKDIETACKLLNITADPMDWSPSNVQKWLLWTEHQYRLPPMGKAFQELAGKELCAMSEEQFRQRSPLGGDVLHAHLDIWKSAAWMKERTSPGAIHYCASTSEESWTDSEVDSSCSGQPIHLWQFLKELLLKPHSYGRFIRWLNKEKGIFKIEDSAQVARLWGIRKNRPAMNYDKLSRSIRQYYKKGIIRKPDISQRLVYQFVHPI
Summed up: as §1

A further test addresses T5, ETV7 (Homo sapiens, UniProt Q9Y603 1-341).
T5 sequence: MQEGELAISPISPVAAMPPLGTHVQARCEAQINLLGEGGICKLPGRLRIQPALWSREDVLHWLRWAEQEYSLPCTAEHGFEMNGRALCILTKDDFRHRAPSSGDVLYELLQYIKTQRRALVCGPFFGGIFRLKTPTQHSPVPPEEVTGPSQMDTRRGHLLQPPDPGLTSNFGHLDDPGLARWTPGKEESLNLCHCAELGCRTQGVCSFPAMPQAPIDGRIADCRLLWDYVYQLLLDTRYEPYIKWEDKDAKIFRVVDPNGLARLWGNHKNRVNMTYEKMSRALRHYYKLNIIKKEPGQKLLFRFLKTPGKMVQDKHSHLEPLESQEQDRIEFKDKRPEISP
A digest of the protocol:
as §1

A further test deals with T6, ELF5 (Homo sapiens, UniProt Q9UKW6-2 1-255).
T6 sequence: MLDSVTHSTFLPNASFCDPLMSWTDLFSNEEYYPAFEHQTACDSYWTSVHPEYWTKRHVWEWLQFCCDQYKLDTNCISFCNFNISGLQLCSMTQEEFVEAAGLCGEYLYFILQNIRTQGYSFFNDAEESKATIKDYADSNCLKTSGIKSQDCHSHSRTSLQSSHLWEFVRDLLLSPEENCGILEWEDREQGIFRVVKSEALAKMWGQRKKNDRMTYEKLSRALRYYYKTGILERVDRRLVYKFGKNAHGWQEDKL
Summed up: as §1

A further test concerns the target T7, ETV3 (Homo sapiens, UniProt P41162-2 1-143).
T7 sequence: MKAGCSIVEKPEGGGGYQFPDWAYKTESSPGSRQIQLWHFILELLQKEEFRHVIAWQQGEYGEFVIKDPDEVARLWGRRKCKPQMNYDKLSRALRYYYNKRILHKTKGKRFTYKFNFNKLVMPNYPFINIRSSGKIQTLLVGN
Summed up: as §1

The next test has as its target ETV6 (Homo sapiens, UniProt P41212 1-452). Summed up: as §1

Chain of ETV6 (P41212 whole entry): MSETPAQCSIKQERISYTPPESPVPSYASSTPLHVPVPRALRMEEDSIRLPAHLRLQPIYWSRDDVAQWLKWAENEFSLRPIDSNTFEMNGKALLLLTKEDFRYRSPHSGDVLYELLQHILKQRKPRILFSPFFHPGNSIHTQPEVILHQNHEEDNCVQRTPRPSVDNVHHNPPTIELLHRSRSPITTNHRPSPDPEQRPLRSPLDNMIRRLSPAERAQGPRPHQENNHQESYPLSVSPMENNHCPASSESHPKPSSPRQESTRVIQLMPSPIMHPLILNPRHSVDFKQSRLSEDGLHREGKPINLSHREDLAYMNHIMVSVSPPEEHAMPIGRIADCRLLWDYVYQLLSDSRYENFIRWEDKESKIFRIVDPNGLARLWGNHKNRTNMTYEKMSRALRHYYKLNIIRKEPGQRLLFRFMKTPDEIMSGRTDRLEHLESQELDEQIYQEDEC

Regarding GTCACA, the binding signal in the test with ERF was 1.11 fold enrichment (6-mer frequency, TF over GST control); with ETV3L, 1.08 fold enrichment (6-mer frequency, TF over GST control); with ETS2, 1.14 fold enrichment (6-mer frequency, TF over GST control); in the test with SPDEF, 1.08 fold enrichment (6-mer frequency, TF over GST control); with ETV7, 1.09 fold enrichment (6-mer frequency, TF over GST control); with ELF5 it was 1.06 fold enrichment (6-mer frequency, TF over GST control). For the same sequence, the binding signal was 1.01 fold enrichment (6-mer frequency, TF over GST control) in the test with ETV3 and 1.06 fold enrichment (6-mer frequency, TF over GST control) in the test with ETV6.
Consider CTGAAG, for which the binding signal is 1.26 fold enrichment (6-mer frequency, TF over GST control) in the test with ERF; 1.09 fold enrichment (6-mer frequency, TF over GST control) with ETV3L; 1.22 fold enrichment (6-mer frequency, TF over GST control) in the test with ETS2; 1.15 fold enrichment (6-mer frequency, TF over GST control) in the test with SPDEF; 1.07 fold enrichment (6-mer frequency, TF over GST control) with ETV7; 1.06 fold enrichment (6-mer frequency, TF over GST control) in the test with ELF5. Moreover, the binding signal with ETV3 was 1.05 fold enrichment (6-mer frequency, TF over GST control); with ETV6, 1.05 fold enrichment (6-mer frequency, TF over GST control).
As for CCTTCA, the binding signal with ERF is 1.42 fold enrichment (6-mer frequency, TF over GST control); in the test with ETV3L, 1.21 fold enrichment (6-mer frequency, TF over GST control); with ETS2, 1.38 fold enrichment (6-mer frequency, TF over GST control); in the test with SPDEF it was 1.48 fold enrichment (6-mer frequency, TF over GST control); with ETV7 it was 1.26 fold enrichment (6-mer frequency, TF over GST control); with ELF5, 1.56 fold enrichment (6-mer frequency, TF over GST control). The binding signal with ETV3 is 1.46 fold enrichment (6-mer frequency, TF over GST control); with ETV6 it was 1.5 fold enrichment (6-mer frequency, TF over GST control).
As to CTTTAC, the binding signal is 1.3 fold enrichment (6-mer frequency, TF over GST control) with ERF; 1.46 fold enrichment (6-mer frequency, TF over GST control) in the test with ETV3L; 1.36 fold enrichment (6-mer frequency, TF over GST control) in the test with ETS2; 1.35 fold enrichment (6-mer frequency, TF over GST control) with SPDEF; 1.38 fold enrichment (6-mer frequency, TF over GST control) with ETV7; 1.35 fold enrichment (6-mer frequency, TF over GST control) in the test with ELF5. The binding signal with ETV3 was 1.39 fold enrichment (6-mer frequency, TF over GST control); with ETV6, 1.41 fold enrichment (6-mer frequency, TF over GST control).
Consider CGGAAA, for which the binding signal with ERF was 1.77 fold enrichment (6-mer frequency, TF over GST control); in the test with ETV3L, 2.05 fold enrichment (6-mer frequency, TF over GST control); with ETS2, 2.07 fold enrichment (6-mer frequency, TF over GST control); with SPDEF, 2.03 fold enrichment (6-mer frequency, TF over GST control); in the test with ETV7, 1.97 fold enrichment (6-mer frequency, TF over GST control); with ELF5, 2.58 fold enrichment (6-mer frequency, TF over GST control). Moreover, the binding signal with ETV3 was 2.26 fold enrichment (6-mer frequency, TF over GST control); in the test with ETV6, 2.53 fold enrichment (6-mer frequency, TF over GST control).
On to AACGGC, for which the binding signal with ERF is 1.2 fold enrichment (6-mer frequency, TF over GST control); with ETV3L, 1.23 fold enrichment (6-mer frequency, TF over GST control); with ETS2, 1.22 fold enrichment (6-mer frequency, TF over GST control); with SPDEF it was 1.16 fold enrichment (6-mer frequency, TF over GST control); with ETV7, 1.11 fold enrichment (6-mer frequency, TF over GST control); with ELF5, 1.16 fold enrichment (6-mer frequency, TF over GST control). The binding signal with ETV3 is 1.29 fold enrichment (6-mer frequency, TF over GST control); with ETV6, 1.26 fold enrichment (6-mer frequency, TF over GST control).
For the sequence AAAAGG, the binding signal in the test with ERF is 1.08 fold enrichment (6-mer frequency, TF over GST control); with ETV3L, 1.1 fold enrichment (6-mer frequency, TF over GST control); in the test with ETS2 it was 1.11 fold enrichment (6-mer frequency, TF over GST control); with SPDEF it was 1.07 fold enrichment (6-mer frequency, TF over GST control); in the test with ETV7 it was 1.16 fold enrichment (6-mer frequency, TF over GST control); with ELF5 it was 1.21 fold enrichment (6-mer frequency, TF over GST control). The binding signal with ETV3 was 1.13 fold enrichment (6-mer frequency, TF over GST control); with ETV6, 1.19 fold enrichment (6-mer frequency, TF over GST control).
As to GCTACG, the binding signal in the test with ERF was 1.29 fold enrichment (6-mer frequency, TF over GST control); with ETV3L, 1.16 fold enrichment (6-mer frequency, TF over GST control); with ETS2, 1.11 fold enrichment (6-mer frequency, TF over GST control); in the test with SPDEF, 1.04 fold enrichment (6-mer frequency, TF over GST control); with ETV7, 1.23 fold enrichment (6-mer frequency, TF over GST control); in the test with ELF5, 1.1 fold enrichment (6-mer frequency, TF over GST control). For the same sequence, the binding signal with ETV3 is 1.05 fold enrichment (6-mer frequency, TF over GST control); with ETV6, 1.23 fold enrichment (6-mer frequency, TF over GST control).
